Screen size: about 420,000 compounds; about 64,000 (15%) were called active. Inconclusive results (about 27%) are left out. The list is a sample of the results. Values without a mark were called inactive. The call rests on the fitted dose curve; in most records, active means well fitted inhibition curve with a large enough effect; inconclusive means small, poorly fitted or top-dose-only effect; inactive means flat fitted curve, though single readings scatter.
Assay: qHTS for Inhibitors of human tyrosyl-DNA phosphodiesterase 1 (TDP1): qHTS in cells in absence of CPT; further: nearly all actives have a fitted effect of over 55% in size
Conditions: DT40 Tdp1-/- hTDP1 cells, no CPT, ATP luminescence, 48 h; activity change, negative = growth inhibition: at 46.2 µM (top of the series)
Source text: Human tyrosyl-DNA phosphodiesterase 1 (TDP1) is a novel repair gene, and we propose to use it as a new target for anticancer drug development. TDP1 is not an essential protein, but under treatment with topoisomerase I poison (camptothecin: CPT), TDP1 works as a critical factor for cell survival. To directly identify novel TDP1 inhibitors active in a cellular environment, we have knocked-out the Tdp1 gene in chicken DT40 cells (Tdp1-/-) and generated a complemented counterpart cells that contains a stable transfection of the human TDP1 gene (Tdp1-/-;hTDP1 cells). For the primary screen, Tdp1-/-;hTDP1 cells will be exposed to small molecules in the presence or absence of CPT, and their growth kinetics will be evaluated after 48 hours by measuring ATP activity. […] The hit compounds will then be evaluated in the presence or absence of CPT using Tdp1-/- cells. […] In tertiary assays, biochemical gel-based assays will be used to assess whether the hit compounds specifically target TDP1.
To this end, we have screened this cell line against the MLSMR in two primary screens. In one screen we add CPT and in the other we screen in the absence of CPT; this AID represents the screen where CPT was absent.
NIH Chemical Genomics Center [NCGC]
NIH Molecular Libraries Probe Centers Network [MLPCN]
Assay Submitter (PI): Yves Pommier, NCI
DT40-hTDP1 cells without 20 nM Camptothecin (add 20 microL of DMSO in 1 L of cell culture medium) were dispensed at 400 cells/5microL/well in tissue culture treated 1536-well white wall/solid bottom assay plates (Greiner Bio-One North America, NC, U.S.A.) using a Multidrop Combi 8 channel dispenser (Thermo Fisher, Waltham, MA, USA). 23 nL compounds and controls were transferred using the pin tool (Kalypsys, San Diego, CA, USA) to the assay plates. The assay plates were then incubated at 37 masculineC for a minimum 48 hr. Three microL of Cell Titer Glo solution was added to the plates and incubated at RT in dark for 30 min. Luminescence was read using ViewLux (Perkin Elmer) with 1 sec exposure slow speed, high gain and 2x binning.
On the % scale 0 is the no-effect control and ±100 the full control effect; potency means the concentration at half of the fitted maximal effect.

Structure (SMILES) | activity change, negative = growth inhibition | Potency
Cn1c(=O)[nH]c(=O)c2c1nc(CN(Cc1ccccc1)Cc1ccccc1)n2CCN1CCOCC1 | -27.6% | 
Cc1cc(/C=C2/SC(=O)N(CC(=O)N3CCCC3)C2=O)ccc1N1CCOCC1 |  | 23.1 µM (active)
CCOC(=O)CSc1nnc(CNc2nc(-c3ccccc3)cs2)n1C | -0.54% | 
COc1ccc(C)cc1NC(=O)CCC(=O)Nc1nnc(C(F)(F)F)s1 | -0.883% | 
COC(=O)[C@@]12C[C@@H](CC(=O)N3CCC(c4ccccc4)CC3)C(=O)N(Cc3ccccc3)C1=CCC(C)(C)C2 |  | 14.6 µM (active)
CCN1C(=O)[C@H]2[C@@H](c3ccccc3)N[C@]3(CCCN(Cc4ccc(C)cc4)C3=O)[C@H]2C1=O | -5.24% | 
CCCn1c(SCC(N)=O)nnc1C(C)C | -8.78% | 
CCc1nnc(NC(=O)C2CC(=O)N(c3ccc4c(c3)OCCO4)C2)s1 (stereo not drawn) |  | 18.4 µM (active)
COc1cccc(NC(=O)CSc2nnc(C3CCCCC3)n2N)c1 | -3.98% | 
COc1ccc(C(=O)OCc2cc(=O)n3ccsc3n2)cc1F | -17.5% | 
CCCCCCCCCCCCC(NC(C)=O)(C(=O)OCC)C(=O)OCC |  | 20.6 µM (active)
COc1ccc(C2CC(=O)Oc3ccc(C(C)(C)C)cc32)cc1 (stereo not drawn) | 4.46% | 
C[C@@H]1CN([C@H](C)CO)C(=O)c2cc(NC(=O)NC3CCCCC3)ccc2O[C@H]1CN(C)S(C)(=O)=O | 1.34% | 
Cc1cc(NC(=O)COn2nnc3ccccc32)no1 | -17.8% | 
O=C(O)C(c1ccccc1)N1C(=O)/C(=C\c2ccc(-c3cccc(Cl)c3)o2)SC1=S (stereo not drawn) | 4.16% | 
Cc1cccc(OCCNC(=S)NC(=O)c2cccnc2)c1 | -8.96% | 
O=C(NCCCN1CCOCC1)c1cc2c(s1)CCC2 | -0.232% | 
O=C(O)c1ccccc1N=N/C(=N/Nc1cc(S(=O)(=O)O)ccc1O)c1ccccc1 | -21.2% | 
COc1ccc(S(=O)(=O)NC(C)C(=O)NCc2ccncc2)cc1Cl (stereo not drawn) | -28.8% | 
COc1ccc(CCn2c(=N)c(C(=O)NCc3ccco3)cc3c(=O)n4cccc(C)c4nc32)cc1 |  | 11.6 µM (active)
COc1ccccc1NC(=O)N(O)C1(C#N)CCCCC1 | -4.03% | 
O=C(CCc1ccccc1)NNc1ccc(F)cc1 | -26.9% | 
CC1=NN(C(=O)Cc2ccc(C)cc2)C(O)(c2cccnc2)C1 (stereo not drawn) | -17.6% | 
CCOc1ccc(CNC(=O)c2cc(=O)[nH]c3ccc(S(=O)(=O)N4CCCCC4)cc23)cc1 | -0.677% | 
COc1cc(OC)c(C(=O)N2CCCC2)cc1OC | -2.13% | 
CC(C)NC(=O)NCCCCCCS(C)=O (stereo not drawn) | -10.1% | 

Structure (SMILES) | activity change, negative = growth inhibition | Potency
Cc1cccc(C)c1OCC(O)CN1CCCCC1 (stereo not drawn) | 4.81% | 
CC(C)Oc1ccc(CN2CCC(n3nccc3NC(=O)c3cccnc3)CC2)cc1 | -0.551% | 
COc1ccc(NC(=O)CCNC(=O)Cn2ccc3ccccc3c2=O)c(OC)c1 | -7.11% | 
CN1CCN(CC(O)COCc2ccc3c(c2)OCO3)CC1 (stereo not drawn) | 4.13% | 
O=C(OCc1nc2ccccc2[nH]1)C1CCCCC1 | -25.3% | 
COc1ccc(OCC(=O)NNC(=O)c2cccc(C)c2)cc1 | -3.54% | 
NC(=O)c1ccccc1N(Cc1ccccc1)S(=O)(=O)c1ccccc1 | -24.2% | 
COCCN(Cc1nc(-c2ccc(C(F)(F)F)cc2)no1)C(C)C | -23.7% | 
CC(C)Oc1ccc(/C=N/NC(=O)c2nnn(-c3nonc3N)c2CN(C)C2CCCCC2)cc1 | -11.7% | 
CCCS(=O)(=O)NC(=O)C1(C)CCN(C(=O)c2sccc2C)C1 (stereo not drawn) | -8.85% | 
Cc1ccc(CNC(=O)C2(C(F)(F)F)C/C(=C\Cc3ccccc3)CCCO2)o1 (stereo not drawn) |  | 11.6 µM (active)
O=C(NCc1ccncc1)c1ccc(NS(=O)(=O)c2cccc([N+](=O)[O-])c2)cc1 | -6.11% | 
CC(OC(=O)CCc1nc(=O)c2ccccc2n1C)C(=O)NCc1ccc2c(c1)OCO2 (stereo not drawn) | -8.86% | 
COCCCN1C(=O)C(=O)/C(=C(/O)c2ccc3c(c2)CC(C)O3)C1c1cccnc1 (stereo not drawn) | -3.28% | 
O=C1/C(=C\c2ccccc2Cl)SC(=S)N1CCC(=O)N1CCCc2ccccc21 |  | 14.6 µM (active)
CC(C)(C)NS(=O)(=O)c1ccc(NC(=O)NC2CCCCC2)cc1 | -24.7% | 
Cn1nnnc1SCC(=O)N1CCN(Cc2ccccc2)CC1 | -18.7% | 
CCOc1ccc(-c2nc(C)sc2CC(=O)O)cc1 | -5.66% | 
COc1cccc(C2C(C(=O)Nc3ccc(C)cc3C)=C(C)Nc3c(C(=O)Nc4ccccc4)cnn32)c1 (stereo not drawn) | -24% | 
COCC1CCN(C(=O)C2CCC(=O)N(Cc3cccc(C(F)(F)F)c3)C2)CC1 (stereo not drawn) | -1.97% | 
NC(=O)CC[C@@H]1NC(=O)[C@H](CO)NC(=O)c2cc([N+](=O)[O-])cc(I)c2NCC[C@@H](C(N)=O)NC1=O | -1.82% | 
COc1ccc(O)c(C=Nc2cc(C)on2)c1 | 0.215% | 
COc1ccc(CCNc2nc3c(-c4cccc(F)c4)nnn3c3ccccc23)cc1OC | -25.8% | 
CCN(CC(=O)N1CCCC1)S(=O)(=O)c1ccc(F)cc1 | 6.24% | 
Cc1ccccc1OCC(=O)Nc1ccc2c(c1)ncn2C | -1.77% | 
COc1ccccc1CNC(=O)CCCN1C(=O)NC2(CCCC2)C1=O | -6.56% | 

Structure (SMILES) | activity change, negative = growth inhibition | Potency
COc1cccc(/C=N/Nc2ccc(S(=O)(=O)Nc3ccccc3C(=O)O)cc2[N+](=O)[O-])c1O | -4.64% | 
Nc1c(N(CCO)C(=O)C2CCCCC2)c(=O)[nH]c(=O)n1Cc1ccccc1 | -28.9% | 
CN(NC(=O)c1ccccc1F)c1nc(C(F)(F)F)nc2ccccc12 |  | 0.206 µM (active)
CC(=O)c1ccc(S(=O)(=O)NCc2nnnn2-c2ccccc2)cc1 | -10.6% | 
CCCSc1nc2[nH]ncc2c(=O)[nH]1 | 3.13% | 
CNC(=S)NNC(=O)c1oc2nc(-c3ccccc3)cc(-c3ccco3)c2c1N | -24% | 
CCCOc1ccccc1C1CC(=O)Nc2cc3c(cc21)OCO3 (stereo not drawn) |  | 1.84 µM (active)
CC(=O)Nc1cc(C(=O)O)ccc1S(=O)(=O)c1ccc(Cl)cc1 | -8.93% | 
Cc1ccc(S(=O)(=O)N2CC(C)N(S(C)(=O)=O)C2)cc1 (stereo not drawn) | -1.31% | 
O=C(NCCCN1CCCC1=O)C(=O)NCC1OCCN1S(=O)(=O)c1ccc(Br)cc1 (stereo not drawn) |  | 0.411 µM (active)
CCN1CCN(C(=O)CCN2C(=O)c3ccccc3C2=O)CC1 | 6.03% | 
CCCCCCCC/C=C\CCCCCCCC(=O)OC[C@H](CO)OC(C)=O | -8.7% [at 4.12 µM] | 
Cc1ccc2c(C)c(C(=O)N(C)Cc3ccncn3)oc2c1C | 15.4% | 
OC(CNC1CCCC1)COc1ccc(F)cc1 (stereo not drawn) | -3.38% | 
CC(=O)C1=CCC(c2ccccc2)N(S(=O)(=O)c2ccc(C)cc2)C1 (stereo not drawn) |  | 23.1 µM (active)
Cc1cc(NC(=O)CSCc2ccccc2C)no1 | 5.45% | 
CC(=O)c1ccc(NC(=O)c2ccc(-n3cncn3)c([N+](=O)[O-])c2)cc1 | -26.5% | 
COc1ccc(NS(=O)(=O)c2ccc(Oc3c(C#N)cccc3C#N)cc2)cc1 |  | 5.8 µM (active)
CCS(=O)(=O)c1ccc2c(c1)N(S(=O)(=O)c1ccccc1)CC(C(=O)O)O2 (stereo not drawn) | -5.4% | 
CC1=C(C(=O)N2CCOCC2)CC(CC(=O)NCc2cccc3ccccc23)C(=O)N1CCC1=CCCCC1 (stereo not drawn) | -28.7% | 
COc1ccc2oc(=O)c(C(=O)NCc3ccccn3)cc2c1 | -20.1% | 
Cc1sc2nc(COC(=O)C(NC(=O)c3ccc(Cl)cc3Cl)C(C)C)[nH]c(=O)c2c1C (stereo not drawn) | -16.1% | 
Cc1cccc(N2O[C@H]3C=CC2CCCC3)n1 | -3.14% | 
CCc1c(Nc2ccccc2C)nc(N)[nH]c1=O | -8.5% | 
COc1cnn(-c2ccc([N+](=O)[O-])cc2)c(=O)c1Cl | -25.3% | 
Cc1cc(=O)oc2c1c(C)nn2-c1ccc(Cl)cc1 | -23.9% | 

Structure (SMILES) | activity change, negative = growth inhibition | Potency
O=C(NCC1CCCO1)/C(=C/c1ccc(Cl)cc1)NC(=O)c1ccccc1 (stereo not drawn) | -11.4% | 
Cc1ccc(-c2nnc(Nc3cccc(Br)c3)c3ccccc23)cc1S(=O)(=O)NCC1CCCO1 (stereo not drawn) |  | 11.6 µM (active)
CNC(=O)NC(=O)C(OC(=O)c1cccc(S(=O)(=O)N2CCCCC2)c1)c1ccccc1 (stereo not drawn) | -15% | 
COc1ccc(N2C(=O)C(Cc3ccccc3)NC2=S)cc1 (stereo not drawn) | 1.43% | 
CC(C)C[C@H](NC(=O)N1CCn2c1nc1ccccc12)C(=O)NC1CC1 | 17.7% | 
Cc1cc2nc(-c3ccco3)c(Cc3cccc(F)c3)n2c(C)c1Br |  | 16.4 µM (active)
O=C(CNC(=O)c1ccc(F)cc1)c1ccccc1 | -19.7% | 
OCc1n[nH]c(CO)n1 | -11.1% | 
O=C(CCSCc1cccc(F)c1)NCc1ccccc1 | -7.79% | 
CCOc1nc(-c2ccc(OC)cc2)ccc1-c1noc(-c2cc(OC)c(OC)c(OC)c2)n1 |  | 3.66 µM (active)
O=C1c2cccc3cccc(c23)N1CN1CCN(c2ccccn2)CC1 | 4.31% | 
O=C(CN1CCCC1)Nc1sc2c(c1C(=O)Nc1ccccc1)CCCC2 | -23.3% | 
O=C(CNC(=O)c1ccccc1)NCC(=O)OCc1ccc(Cl)cc1 | -13.1% | 
CN(C(=O)CCNC(=O)Cn1ccc2ccccc2c1=O)c1ccc(Br)cc1 | 3.44% | 
COc1ccc(CCn2c(=N)c(C(=O)NCC3CCCO3)cc3c(=O)n4cccc(C)c4nc32)cc1OC (stereo not drawn) |  | 0.517 µM (active)
O=C(O)c1ccc(Cn2c(=S)[nH]c3cc(Cl)ccc3c2=O)cc1 | -6.36% | 
O=C(Nc1ccc(-n2cccn2)cc1)C1CCN(Cc2ccsc2)CC1 | -23.5% | 
O=C(Nc1ccc(-c2csc(Nc3cccc(C(F)(F)F)c3)n2)cc1)c1cccc(C(F)(F)F)c1 |  | 6.51 µM (active)
Cc1ccc(N2C(=O)CC(NCc3ccc4c(c3)OCO4)C2=O)cc1Cl (stereo not drawn) | -4.98% | 
CN(C)CC(O)COc1ccc(C(C)(C)c2ccc(OCC(O)CN(C)C)cc2)cc1 (stereo not drawn) |  | 17.8 µM (active)
COc1ccc(-c2nc3c(c(SCC(=O)Nc4ccc(C(=O)O)cc4)n2)Cc2ccccc2O3)cc1 | -7.92% | 
CCC(=O)c1ccc(OCC(=O)Nc2ccc(N3CCCCC3)cc2)cc1 |  | 20.6 µM (active)
COC(=O)C1=CO[C@@H](O[C@@H]2O[C@H](CO)[C@@H](O)[C@H](O)[C@H]2O)C2C1C[C@H](O)[C@@H]2C (stereo partly drawn) | -10.1% | 
OCCC1CN(Cc2ccccc2-c2ccco2)CCN1Cc1ccsc1 (stereo not drawn) | -34.4% | 
CCOc1ccc(C(C)NC(=O)CN2C(=O)NC3(CCCCC3)C2=O)cc1OCC (stereo not drawn) | 3.71% | 

Source: PubChem BioAssay AID686978 (National Center for Advancing Translational Sciences (NCATS), 2013)
